Measurements from PubChem BioAssay (Tox21).
Results filed as inconclusive are left out. The source made the active and inactive calls. Calls come from the whole dose curve; as a rule, active = well fitted activation curve with a large enough effect in the signal ratio in the repeat runs (not every such curve was filed as active); inconclusive = weak or mixed curves, or effect the other way; inactive = flat fitted curve, though single readings scatter; the % refers to the signal ratio.

Target: Estrogen receptor beta (Homo sapiens) (UniProt Q92731)
Test: qHTS assay to identify small molecule agonists of the estrogen receptor beta (ER-beta) signaling pathway (AID 1259377)
Settings: ER-beta-UAS-bla HEK293T, beta-lactamase FRET ratio, 16 h; series mostly up to 92.4 µM
Source text: U.S. Tox21 Program National Center for Advancing Translational Sciences [NCATS] NIH Chemical Genomics Center [NCGC] U.S. Environmental Protection Agency [EPA] National Institutes of Environmental Health Sciences [NIEHS] National Toxicology Program [NTP] U.S. Food and Drug Administration [FDA] Tox21 Assay Overview: Estrogen receptor (ER), a nuclear hormone receptor, plays an important role in development, metabolic homeostasis and reproduction. Two subtypes of ER, ER-alpha and ER-beta, have similar expression patterns with some uniqueness in both types. Endocrine disrupting chemicals (EDCs) and their interactions with steroid hormone receptors like ER causes disruption of normal endocrine function. To identify the compounds that activate ER signaling, an ER beta-UAS-bla GripTite cell line (Life technologies, Madison, WI, USA) containing a beta-lactamase reporter gene under the control of an Upstream Activator Sequence (UAS) was used to screen Tox21 10K compound library.
Tox21 Assay Protocol Summary: ER-beta-UAS-bla HEK293T cells were dispensed at 2,000 cells/5 uL of assay medium containing 2% charcoal stripped FBS per well into black wall/clear-bottom 1536-well plates using a Multidrop Combi (ThermoFisher Scientific, Waltham, MA) dispenser. After the assay plates were incubated at a 37C and 5% CO2 for 6 hr, 23 nL of compounds dissolved in DMSO, positive controls or DMSO only was transferred to the assay plate by a Pintool station (Kalypsys, San Diego, CA). The plates were incubated at 37C and 5% CO2 for 16 hr. Then 1 uL of LiveBLAzerTM B/G FRET substrate was added using a BioRAPTR FRD (Flying Reagent Dispenser, Aurora Discovery, San Diego, CA). After the plates were incubated at room temperature for 2 hours, fluorescence intensity was measured by an Envision plate reader (PerkinElmer, Shelton, CT).

Sequence of Estrogen receptor beta (Homo sapiens) (Q92731 whole entry, looked up): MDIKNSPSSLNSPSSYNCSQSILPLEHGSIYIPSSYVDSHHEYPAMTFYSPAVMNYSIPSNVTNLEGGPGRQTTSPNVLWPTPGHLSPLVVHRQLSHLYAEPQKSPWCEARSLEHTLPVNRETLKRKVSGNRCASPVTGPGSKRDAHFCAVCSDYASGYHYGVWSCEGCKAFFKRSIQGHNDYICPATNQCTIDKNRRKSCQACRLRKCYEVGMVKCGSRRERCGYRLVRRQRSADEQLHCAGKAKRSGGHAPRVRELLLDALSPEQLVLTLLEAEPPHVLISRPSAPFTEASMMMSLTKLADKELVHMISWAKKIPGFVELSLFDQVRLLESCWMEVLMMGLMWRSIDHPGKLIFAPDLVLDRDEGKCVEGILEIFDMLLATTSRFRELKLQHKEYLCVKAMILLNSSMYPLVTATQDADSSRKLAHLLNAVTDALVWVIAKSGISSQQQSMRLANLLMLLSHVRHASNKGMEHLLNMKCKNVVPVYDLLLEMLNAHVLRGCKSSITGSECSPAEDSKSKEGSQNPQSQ

SMILES | outcome
O=C(Nc1ccccc1-c1ccc(Cl)cc1)c1cccnc1Cl | inactive
Brc1ccc(Br)c(Br)c1 | inactive
ClC(Cl)=C(c1ccc(Cl)cc1)c1ccccc1Cl | inactive
Cc1nnc2n1-c1sc(CCc3ccc(CC(C)C)cc3)cc1C(c1ccccc1Cl)=NC2C (configuration not stated) | inactive
CCN(CC)C(=O)Cl | inactive
CCOC(=O)C(O)(c1ccc(Cl)cc1)c1ccc(Cl)cc1 | inactive
N#Cc1cc([N+](=O)[O-])ccc1N | inactive
Cc1ccc([N+](=O)[O-])cc1N | inactive
ClC1=C(Cl)[C@]2(Cl)[C@@H]3[C@@H](Cl)[C@H]4O[C@H]4[C@@H]3C1(Cl)C2(Cl)Cl | inactive
CC(c1ccccc1)(c1ccc(O)cc1)c1ccc(O)cc1 | inactive
OCC(c1ccc(Cl)cc1)c1ccc(Cl)cc1 | inactive
Cc1cccc([N+](=O)[O-])c1C | inactive
Nc1cccc([N+](=O)[O-])c1 | inactive
Cc1cccc(C)c1[N+](=O)[O-] | inactive
O=C(c1ccccc1)C(Cl)Cl | inactive
CC1COC(Cn2cncn2)(c2ccc(Oc3ccc(Cl)cc3)cc2Cl)O1 (configuration not stated) | inactive
Cc1ccc(N(SC(F)(Cl)Cl)S(=O)(=O)N(C)C)cc1 | inactive
